{"source": "PubChem BioAssay AID1578", "about": "(Sanford-Burnham Center for Chemical Genomics, 2009)", "note": "Where “and” joins values, the source holds several entries; their conditions need not be identical. Equal entries are not always repeated. About 3,000 (1%) of roughly 290,000 compounds were called active. Rule as the data show it: active = inhibition mostly above about 36% (no sharp cut-off); inactive = mostly below about 34%. The entries come from a sample that favours actives as a whole.", "data": [{"test": "inhibition of NOD1-driven NF-kB reporter – cell-based, luminescence, uHTS, primary screen (AID 1578);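 also: HEK-293T reporter cells stimulated with the NOD1 agonist gamma-tri-DAP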", "conditions": "NOD1-driven NF-kB luciferase reporter cells, at 4 µM, stronger effect = higher value", "values": [{"smiles": "CC1CCc2c(sc3ncnc(N4CCOCC4)c23)C1", "note": "(configuration not stated)", "inhibition": "-28.8% (inactive)"}, {"smiles": "COc1ccc(-c2nnc3sc(C4CCCCC4)nn23)cc1OC", "inhibition": "9.5% (inactive)"}, {"smiles": "CCN(CC)CCn1c(NC(=O)c2ccccc2O)nc2ccccc21", "inhibition": "19% (inactive)"}, {"smiles": "Cc1ccc(NC(=O)CC2SC(=NC3CCCCC3)NC2=O)cc1", "note": "(configuration not stated)", "inhibition": "-23.2% (inactive)"}, {"smiles": "CCCOC1CCCN(C(=O)CCCn2nnnc2CN2CCOCC2)C1", "note": "(configuration not stated)", "inhibition": "10.3% (inactive)"}, {"smiles": "Cc1ccc(C(=O)NC(=S)N2CCN(C)CC2)cc1", "inhibition": "-21.2% (inactive)"}, {"smiles": "CCN(CC)C(=O)CSC(Nc1ccc(F)cc1)=C(C#N)C#N", "inhibition": "4.2% (inactive)"}, {"smiles": "CC(=O)Oc1ccc2nc(/C=C/c3ccccc3)oc(=O)c2c1", "inhibition": "-9.3% (inactive)"}, {"smiles": "CN(C)c1ccc(/C=C2/SC(=O)N(CCN=C3NS(=O)(=O)c4ccccc43)C2=O)cc1", "inhibition": "-8.3% (inactive)"}, {"smiles": "C=CCn1c(=O)c2ccccc2n2c(SC(C)C(N)=O)nnc12", "note": "(configuration not stated)", "inhibition": "-5.9% (inactive)"}, {"smiles": "CCOC(=O)N1CCN(C(=O)c2c[nH]c3ccc(S(=O)(=O)N(C)c4ccc(F)cc4)cc3c2=O)CC1", "inhibition": "-23.5% (inactive)"}, {"smiles": "CC(=O)OCC(=O)Nc1cc(S(=O)(=O)N2CCCCCC2)ccc1Cl", "inhibition": "-22.1% (inactive)"}, {"smiles": "COc1ccc(S(=O)(=O)N(C)c2ccc(C(=O)NC3CCCC3)cc2)cc1", "inhibition": "-11.8% (inactive)"}, {"smiles": "Cc1cc2c(cc1S(=O)(=O)Nc1cccc(F)c1)n(C)c(=O)c(=O)n2C", "inhibition": "13.5% (inactive)"}, {"smiles": "COc1ccc(CCNC(=S)NC(=O)c2cccc(Cl)c2)cc1OC", "inhibition": "-2.1% (inactive)"}, {"smiles": "O=C(O)CSc1cc(NS(=O)(=O)c2ccc(Br)cc2)c2ccccc2c1O", "inhibition": "5.8% (inactive)"}, {"smiles": "COCCN(Cc1cc2cc(C)ccc2n2nnnc12)C(=S)Nc1ccccc1C", "inhibition": "52.2% (active)"}, {"smiles": "O=S(=O)(c1ccc(F)c(F)c1F)N1CCN(C(=S)NC2CC3CCC2C3)CC1", "note": "(configuration not stated)", "inhibition": "-22.5% (inactive)"}, {"smiles": "CCNc1nc(Oc2ccc(C(=O)OC)cc2)nc(N(C)C)n1", "inhibition": "-15.3% (inactive)"}, {"smiles": "COC(=O)c1cccc(Cn2cc([N+](=O)[O-])cn2)c1", "inhibition": "-7.1% (inactive)"}, {"smiles": "NC(=S)N/N=C/c1coc2ccc(Cl)cc2c1=O", "inhibition": "9.6% (inactive)"}, {"smiles": "CC(NC(=O)CN1CCCC1)C12CC3CC(CC(C3)C1)C2", "note": "(configuration not stated)", "inhibition": "1.9% (inactive)"}, {"smiles": "O=C(N/N=C/c1ccc(O)cc1)c1ccc(NC(=O)c2ccccc2Br)cc1", "inhibition": "-3.3% (inactive)"}, {"smiles": "CC1=NC(C)(C)Cc2ccccc21", "inhibition": "1.3% (inactive)"}, {"smiles": "Fc1ccc(-c2nnc(NC3=NCCCCC3)o2)cc1", "inhibition": "46.2% (inactive)"}, {"smiles": "COc1ccc(CC(=O)Nc2ccc(OC)nc2)cc1", "inhibition": "-29.9% (inactive)"}, {"smiles": "O=C(CN1CCN(c2ccc(F)cc2)CC1)Nc1cc(C(F)(F)F)ccc1Cl", "inhibition": "-11.8% (inactive)"}, {"smiles": "O=C(Nc1nccs1)c1cn2ccccc2n1", "inhibition": "22.8% (inactive)"}, {"smiles": "O=C(N/N=C/c1cc([N+](=O)[O-])c(N2CCOCC2)cc1N1CCOCC1)c1cccnc1", "inhibition": "-24.1% (inactive)"}, {"smiles": "C=CCc1cc(Cl)ccc1OCCOCCNCCOC", "inhibition": "-24.9% (inactive)"}, {"smiles": "Cc1c(C(C)C)c(=O)n(-c2ccc(S(=O)(=O)NCc3ccccc3)cc2)n1C", "inhibition": "44.6% (active)"}, {"smiles": "CCCCC(=O)Nc1nc2c(s1)COc1ccccc1-2", "inhibition": "62.4% (active)"}, {"smiles": "Cc1cc(C(=O)CSc2nnc(-c3ccccc3F)o2)c(C)n1Cc1cccs1", "inhibition": "58.1% (active)"}, {"smiles": "Cc1ccc(C(C(=O)NC2CCCCC2)N(Cc2ccccc2)C(=O)Cc2c[nH]c3ccccc23)o1", "note": "(configuration not stated)", "inhibition": "-26.2% (inactive)"}, {"smiles": "O=C(CN1C2=NCCN2c2ccccc21)c1ccc(Br)cc1", "inhibition": "6.8% (inactive)"}, {"smiles": "CCOC(=O)N1CCN(Cc2cc(Cl)c3cccnc3c2O)CC1", "inhibition": "-1.5% (inactive)"}, {"smiles": "Oc1c(Br)cc(Br)cc1C=Nc1cccnc1", "inhibition": "67.4% (active)"}, {"smiles": "OCCN1CCN(CC(O)COCCOc2ccc(Br)cc2)CC1", "note": "(configuration not stated)", "inhibition": "62.2% (active)"}, {"smiles": "CCOc1cccc(NC(=O)C2CC(=O)N(C)C(=Nc3cccc(F)c3)S2)c1", "note": "(configuration not stated)", "inhibition": "73.6% (active)"}, {"smiles": "CC(=O)Nc1cn(-c2ccccc2)nc1-c1ccccc1", "inhibition": "-27.2% (inactive)"}, {"smiles": "Cc1ccc2[nH]c(=O)c3cc(C(=O)NC(C)C)sc3c2c1", "inhibition": "-4.6% (inactive)"}, {"smiles": "O=C(Oc1c(Cl)cc(Cl)c2cccnc12)c1cccc([N+](=O)[O-])c1", "inhibition": "105% (active)"}, {"smiles": "O=C(O)c1cccc(NC(=S)N/N=C/c2ccccc2OCc2cccc(Br)c2)c1", "inhibition": "-13.5% (inactive)"}, {"smiles": "Cc1ccccc1C(=O)c1c[nH]c(C(=O)NCc2cccs2)c1", "inhibition": "2.5% (inactive)"}, {"smiles": "CCC(C)Sc1nc(O)c(Cc2ccccc2)c(=O)[nH]1", "note": "(configuration not stated)", "inhibition": "6.4% (inactive)"}, {"smiles": "O=C(Nc1cc(-c2ccccc2)[nH]n1)c1ccc(Cl)cc1", "inhibition": "4.7% (inactive) and -2.2% (inactive)"}, {"smiles": "c1ccc(-c2ccc(-c3ccccn3)nn2)nc1", "inhibition": "27.1% (inactive)"}, {"smiles": "Cc1cc(N2CC(C(=O)Nc3nccs3)CC2=O)ccc1C(C)C", "note": "(configuration not stated)", "inhibition": "-22.4% (inactive)"}, {"smiles": "CC(=O)c1c(C)[nH]c(C(=O)Nc2nc(C)cs2)c1C", "inhibition": "12.4% (inactive)"}, {"smiles": "CSc1ccc(NC(=O)Nc2cccn(Cc3ccccc3)c2=O)cc1", "inhibition": "46.6% (inactive)"}, {"smiles": "COc1ccc(OC)c2c(C)cc(N3CCN(C(=O)c4ccc(C)cc4)CC3)nc12", "inhibition": "-12.9% (inactive)"}, {"smiles": "Cc1nn(C)cc1/C=C/C(=O)c1ccccc1", "inhibition": "-44.5% (inactive)"}, {"smiles": "O=C(Nc1ccc(Cl)cc1)Nc1cccc(C(=O)O)c1", "inhibition": "67.9% (active)"}, {"smiles": "COc1cc(=O)[nH]c(SCC(=O)Nc2ccc3ccccc3c2)n1", "inhibition": "-28.4% (inactive)"}, {"smiles": "O=C(O)c1ccc(CNCc2cccc(Oc3ccccc3)c2)cc1", "inhibition": "-4.9% (inactive)"}, {"smiles": "CC(C)(C)c1ccc(N/N=C(\\C#N)S(=O)(=O)C(C)(C)C)cc1", "inhibition": "41% (active)"}, {"smiles": "COC(=O)CCC(=O)NNC(=O)C1CC1(c1ccccc1)c1ccccc1", "note": "(configuration not stated)", "inhibition": "0.4% (inactive)"}, {"smiles": "Nc1nc(-c2ccccc2)c(C(=O)Nc2ccccc2)s1", "inhibition": "-28.9% (inactive)"}, {"smiles": "O=S(=O)(NC1CCCC1)c1ccc(Br)s1", "inhibition": "-14% (inactive)"}, {"smiles": "Cc1c(CCOC(=O)c2cc([N+](=O)[O-])cc([N+](=O)[O-])c2)sc[n+]1CC(=O)c1ccc(Br)cc1", "inhibition": "49.3% (active)"}, {"smiles": "CC(=O)C1=C(c2ccc(Br)cc2)C(=O)c2ccccc2C1=O", "inhibition": "98.1% (active)"}, {"smiles": "O=C(CCC(=O)NC1CCCCCC1)Nc1nnc(C(F)(F)F)s1", "inhibition": "-18.1% (inactive)"}, {"smiles": "Cc1ccc(Nc2nc(N)nc(CSC(=S)N3CCOCC3)n2)c(C)c1", "inhibition": "-10% (inactive)"}, {"smiles": "O=C(CNC(=O)c1cccc(OC(F)F)c1)OCc1cc(=O)n2cc(Br)ccc2n1", "inhibition": "4.7% (inactive)"}, {"smiles": "O=C(CNS(=O)(=O)c1ccccc1)NCC(=O)OCc1ccc(Cl)cc1", "inhibition": "-12.2% (inactive)"}, {"smiles": "O=C(c1ccc([N+](=O)[O-])cc1)N1CCSC1c1ccccc1", "note": "(configuration not stated)", "inhibition": "-13.8% (inactive)"}, {"smiles": "COc1ccc(C(=O)N(CCc2ccccc2)Cc2ccccc2)c(OC)n1", "inhibition": "-5.7% (inactive)"}, {"smiles": "Cc1cc(C(F)F)n2nc(C(=O)Nc3cccc(C(F)(F)F)c3)nc2n1", "inhibition": "-25.8% (inactive)"}, {"smiles": "COC(=O)c1c(N2C(=O)Nc3ccccc3N2O)sc(C)c1C", "inhibition": "-21.8% (inactive)"}, {"smiles": "CCCC(=O)NC(=S)Nc1cccc(Cl)c1N1CCCC1", "inhibition": "-26.8% (inactive)"}, {"smiles": "CNc1ccccc1C(=O)OCC(C)=O", "inhibition": "-41.6% (inactive)"}, {"smiles": "O=C(O)CCC(=O)Nc1cccc(-c2nnc(-c3ccccc3)o2)c1", "inhibition": "15.5% (inactive)"}, {"smiles": "COc1ccc(CCNC(=O)C2CCN(S(=O)(=O)c3ccc4c(c3)oc(=O)n4C)CC2)cc1OC", "inhibition": "-10.7% (inactive)"}, {"smiles": "CCOC(=O)/C(C#N)=C/c1c(N2CCCCCC2)nc2ccccn2c1=O", "inhibition": "0.9% (inactive)"}, {"smiles": "COc1ccc(C(=O)CSc2n[nH]c(N)n2)cc1", "inhibition": "-10% (inactive)"}, {"smiles": "COc1cc(OC)cc(-c2nnc(SCC(=O)N(Cc3ccccc3)C(C)(C)C)o2)c1", "inhibition": "14.6% (inactive)"}, {"smiles": "O=C(Nc1ccc(Br)c(C(F)(F)F)c1)c1ccc(C(F)(F)F)cc1", "inhibition": "41.9% (active)"}, {"smiles": "C#CC(=O)N(c1cccc(OC)c1)C(C(=O)NC1CCCC1)c1cccs1", "note": "(configuration not stated)", "inhibition": "22.1% (inactive)"}, {"smiles": "COc1ccc(-c2[nH]c(-c3ccc(Cl)cc3)nc2SCC(=O)Nc2nccs2)cc1", "inhibition": "-3.8% (inactive)"}, {"smiles": "COc1ccc(NC(=O)CNC(=O)c2c(C)nn(C)c2Cl)cc1", "inhibition": "-25.4% (inactive)"}, {"smiles": "CCOc1ccc2nc(Cl)c(/C=C/C(=O)c3ccco3)cc2c1", "inhibition": "69.3% (active)"}, {"smiles": "CN(C)c1ccc(Nc2ncnc3ccc(Br)cc23)cc1", "inhibition": "53.8% (inactive)"}, {"smiles": "CCCCn1c(NC(C)=O)c(C#N)c2nc3ccccc3nc21", "inhibition": "22.5% (inactive)"}, {"smiles": "O=C1c2ccccc2-c2c1cccc2C(=O)N1CCCCC1", "inhibition": "-12.6% (inactive)"}, {"smiles": "Cc1ccccc1C1C(C#N)=C(N)N(N(C)C)C2=C1C(=O)CC(C)(C)C2", "note": "(configuration not stated)", "inhibition": "-10.1% (inactive)"}, {"smiles": "COc1ccc(-c2cc(CNC(=O)CCl)on2)cc1", "inhibition": "54.5% (inactive)"}, {"smiles": "CC(=O)N(c1ccc(N(C(C)=O)S(=O)(=O)c2cccs2)cc1)S(=O)(=O)c1cccs1", "inhibition": "3% (inactive)"}, {"smiles": "O=C(/C=C/c1ccccc1)c1ccccn1", "inhibition": "-15.9% (inactive)"}, {"smiles": "CCOC(=O)c1c(C)c2c(=O)[nH]cnc2n1-c1ccccc1", "inhibition": "32.5% (active)"}, {"smiles": "Cc1cc(NC(=O)CSc2nc3ccccc3c(=O)n2Cc2ccccc2)no1", "inhibition": "5% (inactive)"}, {"smiles": "Cc1cccc(NC(=S)NNC(=S)NC2CCCCC2)c1C", "inhibition": "-15.3% (inactive)"}, {"smiles": "Cn1c(SCC(=O)NC2CCCCC2)nnc1-c1ccc(N)cc1", "inhibition": "-10.1% (inactive)"}, {"smiles": "CCN1CCN(C(=O)c2ccc(-c3nc4ccccc4s3)s2)CC1", "inhibition": "-43.4% (inactive)"}, {"smiles": "O=C(COC(=O)c1ccccc1Br)NCc1ccccc1", "inhibition": "-32% (inactive)"}, {"smiles": "COc1ccc(NC(=O)c2cc([N+](=O)[O-])ccc2O)cc1", "inhibition": "99.1% (active)"}, {"smiles": "CCOC(=O)C1CCN(S(=O)(=O)c2cccc3nonc23)CC1", "inhibition": "-27.8% (inactive)"}, {"smiles": "CCOC(=O)c1[nH]c2ccccc2c1NC(C)=O", "inhibition": "2.4% (inactive)"}, {"smiles": "CC1CCCCN1C(=O)C(=O)c1cn(CC(=O)N2CCCCCC2)c2ccccc12", "note": "(configuration not stated)", "inhibition": "-20.8% (inactive)"}, {"smiles": "CC(C)=CC1C=C(C)C(C)C2C(=O)NNC(=O)C12", "note": "(configuration not stated)", "inhibition": "10.4% (inactive)"}, {"smiles": "COc1ccc2nc(N/C(N)=N/C(=S)Nc3cccc(C)c3)nc(C)c2c1", "inhibition": "51.4% (active)"}, {"smiles": "O=C(CSc1nnc(NC2CCCCC2)s1)Nc1ccc2c(c1)C(=O)c1ccccc1C2=O", "inhibition": "-43.3% (inactive)"}, {"smiles": "Oc1ccc(Nc2ccnc3cc(Cl)ccc23)cc1", "inhibition": "53.4% (active)"}]}]}
